According to PubChem BioAssay (NCATS):
Inconclusive results are not listed. Where a call stands in place of a potency, no number is given. Active and inactive are the calls of the source. The call rests on the fitted dose curve; in most records, active means well fitted curve in the direction sought with a large enough effect; inconclusive means small, poorly fitted or top-dose-only effect, or another doubt; inactive means no such curve, though single readings can be large; an effect the other way counts as inactive or inconclusive.

Experiment: P-glycoprotein substrates identified in KB-8-5-11 adenocarcinoma cell line, qHTS therapeutic library screen (AID 1346987); further: nearly all actives have a fitted effect of over 65% in size
Conditions: KB-8-5-11 (P-gp overexpressing) viability, CellTiter-Glo, 72 h; series mostly up to 44.5 µM
In short: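 In this qHTS, P-gp-rich KB-8-5-11 cells received library compounds across a concentration range. Viability was quantified by luminescence after 72 h at 37 degree C.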
Potency means the concentration at half of the fitted maximal effect.

**Q.** With `CCCCCCCCCCCCCCCCCC(=O)OCC(O)CO` (configuration not stated) as the compound, how does the Potency read?
**A.** inactive

**Q.** For `COc1ccc(CN2CCN(C(c3ccc(F)cc3)c3ccc(F)cc3)CC2)c(OC)c1OC`, which Potency is on record?
**A.** 23.1 µM (active)

**Q.** With `CCN(CC)C(=O)/C(C#N)=C/c1cc(O)c(O)c([N+](=O)[O-])c1` as the compound, how does the Potency read?
**A.** inactive

**Q.** Which Potency does the source give for `Cc1ncc(CSSCc2cnc(C)c(O)c2CO)c(CO)c1O` here?
**A.** inactive

**Q.** For `CC1(C)O[C@@H]2C[C@H]3[C@@H]4CCC5=CC(=O)CC[C@]5(C)[C@@]4(F)[C@@H](O)C[C@]3(C)[C@]2(C(=O)CCl)O1`, which Potency is on record?
**A.** inactive

**Q.** Which Potency does the source give for `CC(=O)[C@H]1CC[C@H]2[C@@H]3C[C@H](C)C4=CC(=O)CC[C@]4(C)[C@H]3[C@@H](O)C[C@]12C` here?
**A.** 6.99 µM (active)

**Q.** For `O=C1OCCN1/N=C/c1ccc([N+](=O)[O-])o1`, which Potency is on record?
**A.** inactive

**Q.** For `NC[C@H]1O[C@H](O[C@H]2[C@H](O[C@@H]3O[C@H](CO)[C@@H](O)[C@H]3O)C(O)[C@H](N)C[C@@H]2N)[C@H](N)[C@@H](O)[C@@H]1O` (some centres not stated), which Potency is on record?
**A.** inactive

**Q.** For `CN1[C@@H]2CC[C@H]1CC(OC(=O)c1c[nH]c3ccccc13)C2` (some centres not stated), which Potency is on record?
**A.** inactive

**Q.** Which Potency does the source give for `CC(=O)N(O)CCCCCNC(=O)CCC(=O)N(O)CCCCCNC(=O)CCC(=O)N(O)CCCCCN` here?
**A.** inactive

**Q.** Which Potency does the source give for `CC1(C)O[C@@H]2[C@@H](CO[C@@]3(COS(N)(=O)=O)OC(C)(C)O[C@@H]23)O1` here?
**A.** inactive

**Q.** Which Potency does the source give for `CN1CCC[C@@H]1c1cccnc1` here?
**A.** inactive

**Q.** With `CC(O)(P(=O)(O)O)P(=O)(O)O` as the compound, how does the Potency read?
**A.** inactive

**Q.** With `CCn1cc(C(=O)O)c(=O)c2cnc(N3CCCC3)nc21` as the compound, how does the Potency read?
**A.** inactive

**Q.** For `NC(CS)C(=O)O` (configuration not stated), which Potency is on record?
**A.** inactive

**Q.** With `CC(C)(C)CC(C)(C)c1ccc(OCCOCC[N+](C)(C)Cc2ccccc2)cc1` as the compound, how does the Potency read?
**A.** inactive

**Q.** Which Potency does the source give for `COC(=O)[C@@H]1CC2=CC(=O)CC[C@]2(C)[C@@]23O[C@@H]2C[C@@]2(C)[C@@H](CC[C@@]24CCC(=O)O4)[C@H]13` here?
**A.** inactive

**Q.** For `C=C(CC)C(=O)c1ccc(OCC(=O)O)c(Cl)c1Cl`, which Potency is on record?
**A.** inactive

**Q.** For `Oc1cc(O)c2c(c1)O[C@H](c1ccc(O)c(O)c1)[C@H](O)C2`, which Potency is on record?
**A.** inactive

**Q.** Which Potency does the source give for `CC1(C)O[C@@H]2C[C@H]3[C@@H]4C[C@H](F)C5=CC(=O)CC[C@]5(C)[C@H]4[C@@H](O)C[C@]3(C)[C@]2(C(=O)CO)O1` here?
**A.** inactive

**Q.** For `CC(C)COC(=O)c1ccc(N)cc1`, which Potency is on record?
**A.** inactive

**Q.** Which Potency does the source give for `Nc1ccc(C(=O)Nc2ccccc2N)cc1` here?
**A.** 16.4 µM (active)

Experiment: NS1 protein of Zika virus - qHTS assay to identify small molecule inhibitors in human HEK 293 cells (AID 1347053); further: nearly all actives have a fitted effect of over 55% in size
Conditions: HEK293 ZIKV MR766 infection, NS1 TR-FRET, 24 h; series mostly up to 46.1 µM
In short: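 TR-FRET signal from two anti-ZIKV NS1 antibodies quantified NS1 in HEK 293 cells 24 h after MR766 infection at MOI = 0.5; compounds were added 1 h before virus. Uninfected cells and infected cells defined the NS1 normalization range.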

**Q.** For `CCCCCCCCCCCCCCCCCC(=O)OCC(O)CO` (configuration not stated), which Potency is on record?
**A.** inactive

**Q.** With `CCN(CC)C(=O)/C(C#N)=C/c1cc(O)c(O)c([N+](=O)[O-])c1` as the compound, how does the Potency read?
**A.** inactive

**Q.** Which Potency does the source give for `C/C=C(/C(=C/C)c1ccc(O)cc1)c1ccc(O)cc1` here?
**A.** inactive

**Q.** Which Potency does the source give for `Cc1ncc(CSSCc2cnc(C)c(O)c2CO)c(CO)c1O` here?
**A.** inactive

**Q.** With `CC1(C)O[C@@H]2C[C@H]3[C@@H]4CCC5=CC(=O)CC[C@]5(C)[C@@]4(F)[C@@H](O)C[C@]3(C)[C@]2(C(=O)CCl)O1` as the compound, how does the Potency read?
**A.** inactive

**Q.** With `CC(=O)[C@H]1CC[C@H]2[C@@H]3C[C@H](C)C4=CC(=O)CC[C@]4(C)[C@H]3[C@@H](O)C[C@]12C` as the compound, how does the Potency read?
**A.** inactive

**Q.** Which Potency does the source give for `O=C1OCCN1/N=C/c1ccc([N+](=O)[O-])o1` here?
**A.** inactive

**Q.** Which Potency does the source give for `C[C@@H]1C[C@H]2[C@@H]3CCC4=CC(=O)C=C[C@]4(C)[C@@]3(F)[C@@H](O)C[C@]2(C)[C@H]1C(=O)CO` here?
**A.** inactive

**Q.** With `NC[C@H]1O[C@H](O[C@H]2[C@H](O[C@@H]3O[C@H](CO)[C@@H](O)[C@H]3O)C(O)[C@H](N)C[C@@H]2N)[C@H](N)[C@@H](O)[C@@H]1O` (some centres not stated) as the compound, how does the activity change, negative = inhibition read?
**A.** -23.8% [at 9.2 µM] (inactive)

**Q.** For `CN1[C@@H]2CC[C@H]1CC(OC(=O)c1c[nH]c3ccccc13)C2` (some centres not stated), which Potency is on record?
**A.** inactive

**Q.** With `CC(=O)N(O)CCCCCNC(=O)CCC(=O)N(O)CCCCCNC(=O)CCC(=O)N(O)CCCCCN` as the compound, how does the Potency read?
**A.** inactive

**Q.** Which Potency does the source give for `CC1(C)O[C@@H]2[C@@H](CO[C@@]3(COS(N)(=O)=O)OC(C)(C)O[C@@H]23)O1` here?
**A.** inactive

**Q.** For `CCOc1ccc(Cc2nccc3cc(OCC)c(OCC)cc23)cc1OCC`, which Potency is on record?
**A.** inactive

**Q.** Which Potency does the source give for `CN1CCC[C@@H]1c1cccnc1` here?
**A.** inactive

**Q.** With `Oc1c(I)cc(I)c2cccnc12` as the compound, how does the Potency read?
**A.** inactive

**Q.** With `CC(O)(P(=O)(O)O)P(=O)(O)O` as the compound, how does the Potency read?
**A.** inactive

**Q.** For `CCn1cc(C(=O)O)c(=O)c2cnc(N3CCCC3)nc21`, which activity change, negative = inhibition is on record?
**A.** -25.1% [at 9.2 µM] (inactive)

**Q.** With `COC(=O)[C@H]1[C@H]2C[C@H]3c4[nH]c5ccccc5c4CCN3C[C@H]2CC[C@@H]1O` as the compound, how does the Potency read?
**A.** inactive

**Q.** Which Potency does the source give for `COc1ccc(OC)c(C(O)CNC(=O)CN)c1` (configuration not stated) here?
**A.** inactive

**Q.** Which Potency does the source give for `CN(C)CC/C=C1\c2ccccc2Sc2ccc(Cl)cc21` here?
**A.** inactive

**Q.** With `N[C@H](Cc1c[nH]c2ccccc12)C(=O)O` as the compound, how does the Potency read?
**A.** inactive

**Q.** For `COc1cc2c(cc1OC)[C@@H]1CC(=O)[C@@H](CC(C)C)CN1CC2`, which Potency is on record?
**A.** inactive

**Q.** Which Potency does the source give for `NC(CS)C(=O)O` (configuration not stated) here?
**A.** inactive

**Q.** With `CC(C)(C)CC(C)(C)c1ccc(OCCOCC[N+](C)(C)Cc2ccccc2)cc1` as the compound, how does the Potency read?
**A.** 12.6 µM (active)

**Q.** For `COC(=O)[C@@H]1CC2=CC(=O)CC[C@]2(C)[C@@]23O[C@@H]2C[C@@]2(C)[C@@H](CC[C@@]24CCC(=O)O4)[C@H]13`, which Potency is on record?
**A.** inactive

**Q.** With `NC(=O)C(=O)N/N=C/c1ccc([N+](=O)[O-])o1` as the compound, how does the Potency read?
**A.** inactive

**Q.** Which Potency does the source give for `C=C(CC)C(=O)c1ccc(OCC(=O)O)c(Cl)c1Cl` here?
**A.** inactive

**Q.** With `Oc1cc(O)c2c(c1)O[C@H](c1ccc(O)c(O)c1)[C@H](O)C2` as the compound, how does the Potency read?
**A.** inactive

**Q.** For `O=C1[C@H]2CCCC[C@H]2C(=O)N1CCCCN1CCN(c2nsc3ccccc23)CC1`, which Potency is on record?
**A.** inactive

**Q.** Which Potency does the source give for `CC1(C)O[C@@H]2C[C@H]3[C@@H]4C[C@H](F)C5=CC(=O)CC[C@]5(C)[C@H]4[C@@H](O)C[C@]3(C)[C@]2(C(=O)CO)O1` here?
**A.** inactive

**Q.** With `OC(CCN1CCCCC1)(c1ccccc1)c1ccccc1` as the compound, how does the Potency read?
**A.** inactive

**Q.** Which Potency does the source give for `NC(=NCCCCCCN=C(N)/N=C(\N)Nc1ccc(Cl)cc1)/N=C(\N)Nc1ccc(Cl)cc1` here?
**A.** inactive

**Q.** Which Potency does the source give for `CC(=O)OCC(=O)[C@@]1(O)CC[C@H]2[C@@H]3CCC4=CC(=O)C=C[C@]4(C)[C@H]3[C@@H](O)C[C@@]21C` here?
**A.** inactive

**Q.** Which Potency does the source give for `CC(C)COC(=O)c1ccc(N)cc1` here?
**A.** inactive

**Q.** With `Nc1ccc(C(=O)Nc2ccccc2N)cc1` as the compound, how does the Potency read?
**A.** inactive
